Source: PubChem
D2 ag-1: activates the human D2 dopamine receptor. 340,000 compounds, 0.53% hits. activation, % at 2 µM. HEK293 T-REx D2 cells, calcium flux agonist mode. AID 485358;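 active means activation over 3 SD above normal in the single-dose calcium agonist read, cut at about 30% in these data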; further: 0% is about no effect
Target sequence (P14416 whole entry, looked up): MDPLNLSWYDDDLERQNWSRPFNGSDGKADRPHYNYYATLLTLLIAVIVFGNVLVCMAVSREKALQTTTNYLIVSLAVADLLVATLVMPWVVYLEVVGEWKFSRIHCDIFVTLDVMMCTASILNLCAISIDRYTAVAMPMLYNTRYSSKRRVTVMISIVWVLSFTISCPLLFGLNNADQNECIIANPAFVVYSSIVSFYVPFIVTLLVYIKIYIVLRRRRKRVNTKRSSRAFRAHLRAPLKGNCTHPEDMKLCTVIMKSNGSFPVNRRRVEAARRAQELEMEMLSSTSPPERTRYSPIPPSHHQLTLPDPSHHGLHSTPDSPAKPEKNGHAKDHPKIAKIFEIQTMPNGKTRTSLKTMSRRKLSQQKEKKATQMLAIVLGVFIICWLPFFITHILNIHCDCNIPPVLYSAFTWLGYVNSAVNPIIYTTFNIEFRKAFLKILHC
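Tetracycline-induced HEK293 Trex cells with D2 receptor force-coupled to calcium signaling, plated overnight at 30 C and loaded with no-wash calcium dye. Calcium flux read kinetically for 180 s after compound addition; responses flag agonists.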
D2 PAM-1: potentiates the human D2 dopamine receptor allosterically; P14416; DiscoveRx D2 beta-arrestin cells, luminescence, 90 min; 100% = 57 uM dopamine signal; potentiation, % (concentration not given with the values); 360,000 compounds, 0.23% hits; AID 624464; in the data active means potentiation above about 50%
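PathHunter beta-arrestin assay in DiscoveRx D2 cells. Compounds were added with an EC20 of dopamine (50 nM final) for 90 min at 37 deg C. Luminescence was read 1 h after detection reagent, with 57 uM dopamine as the EC100 control.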
D2 PAM-2: D2 dopamine receptor (human) potentiation. P14416. HEK293 T-REx D2, calcium flux, EC20 dopamine potentiation. potentiation, % at 10 µM. 340,000 compounds, 0.34% hits. AID 485347;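 active means potentiation over 3 SD above the plate norm, cut at about 30% in these data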; further: 0% is about no effect
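Tetracycline-induced Hek293 Trex D2 cells, force-coupled to calcium, loaded with no-wash calcium dye. Compound added with 180 s kinetic read for agonism, then EC20 dopamine and a further 180 s read for potentiation.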
D2 antagonist: antagonizes the human D2 dopamine receptor; inhibition, % at 10 µM; 340,000 compounds, 2% hits; HEK293 TREx D2 cells, calcium flux, dopamine EC80; in the data active means inhibition above about 30%; inactive means below that, where a call was filed; further: 0% is about no effect
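Dopamine at EC80 is the agonist stimulus; test compounds precede it by 180 s. Calcium flux read kinetically in a force-coupled, inducible HEK293 T-REx D2 cell line.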
D2 ag-2: agonists of human D2 dopamine receptor (beta-arrestin); P14416; DiscoveRx PathHunter D2 beta-arrestin, luminescence, 90 min; 100% = 57 uM dopamine signal; 360,000 compounds, 0.084% hits; AID 624465; activation, % (test concentration not listed); in the data active means activation above about 40%
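DiscoveRx PathHunter D2 beta-arrestin cells (2,100/well) attached overnight, then compound-stimulated 90 min at 37 C in HBSS/10 mM HEPES/0.1% Tween-20 buffer; beta-galactosidase complementation read by luminescence after 1 h at ambient temperature. Dopamine 57 uM final (EC100) as control.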
Starred values were filed as active, the others as inactive; ? = inconclusive; . = no result shown. This is a sample that favours compounds with a hit; in the whole collection about 2.4% have one here.

SMILES | D2 ag-1 | D2 PAM-1 | D2 PAM-2 | D2 antagonist | D2 ag-2
Cc1cc(OC(C)C(=O)NC2CCN(Cc3ccccc3)CC2)c2c(C)cc(=O)oc2c1 (stereo unspecified) | -1 | -33 | -19 | 73* | 3
COc1ccc(-c2c(C#Cc3ccsc3)c3cc(-c4ccc5c(c4)OCCO5)ccc3n2C)cc1 | . | -2 | . | . | -4
O=C(Cc1ccccc1)N1CCN(C(=O)c2cccs2)CC1 | 1 | -10 | 9 | -5 | 0
COc1cccc(NC(=O)CN(C)C(=O)c2cccc(NS(=O)(=O)c3ccccc3)c2)c1 | 0 | -2 | -10 | 32* | 0
Cc1cccc2c(=O)cc(CSc3ccccc3NC(=O)c3cccc(F)c3)[nH]c12 | 1 | . | 17 | . | .
Cc1ccc2nc3ccc(N4CCCC4)nn3c(=O)c2c1 | -1 | -13 | -7 | 5 | -2
Cc1ccc(S(=O)(=O)Cc2ccc(C(=O)N3CCN(Cc4ccccc4)CC3)o2)cc1 | -1 | . | 51* | -9 | .
O=C(c1ccsc1)N1CCCC(N2CCN(c3ccccc3F)CC2)C1 (stereo unspecified) | 12 | -31 | -11 | 0 | 1
Fc1cccc(CN2CCC(Cc3ccccc3)CC2)c1 | -4 | -66 | 1 | 56* | 1
Cc1nn(CC(=O)N(C)C2(C#N)CCCCC2)c(C)c1[N+](=O)[O-] | 1 | -7 | -12 | 15 | -5
Cc1cc(N2CCOCC2)n2nc(C)c(-c3ccc(Cl)cc3)c2n1 | 1 | -4 | 1 | 33* | -5
CCc1ccc(-c2cc(C)no2)cc1S(=O)(=O)N1CCN(c2ccc(F)cc2)CC1 | 1 | -13 | -9 | 36* | -1
CN(CC(=O)Nc1cccc(S(=O)(=O)N(C)C)c1)Cc1ccccc1 | -1 | -8 | -28 | 33* | -1
O=C(Nc1ccccc1SC(=O)c1ccccc1)c1ccccc1 | . | -12 | . | . | 15
Cc1cc(O)c2c(C)c(CC(=O)NCc3ccccc3Cl)c(=O)oc2c1 | -1 | . | -1 | . | .
CCOC(=O)C1CCCN(CC(=O)N(C)c2c(N)n(Cc3ccccc3)c(=O)[nH]c2=O)C1 (stereo unspecified) | . | -11 | . | . | -2
O=C(Nc1ccc2nc(SCC(=O)N3CCOCC3)sc2c1)c1cccc(Br)c1 | 0 | . | . | . | .
CCc1nnc2c3ccccc3nc(N3CCN(c4cc(Cl)ccc4C)CC3)n12 | . | . | -3 | . | .
CC(=O)Nc1ccc(N/C=C/C(=O)c2ccco2)cc1 | 0 | 2 | -15 | -9 | -3
COc1ccc(-c2oc3ccccc3c(=O)c2OC(=O)c2ccc(C)cc2)cc1 | 0 | 11 | 31* | 6 | 1
CCCOc1ccc(CNC(=O)c2ccc3c(c2)N(CC)CCS3)cc1 | 1 | -10 | -15 | 50* | -3
O=c1c2ccccc2nc(-c2ccoc2)n1CCc1ccccc1 | 0 | 0 | 62* | 2 | -3
COc1cccc(NC(=O)c2cc3c(=O)n(C)c4ccccc4c3n2C)c1 | -1 | . | 19 | . | .
O=C(c1cccc(Br)c1)N1CCN(c2ccc(N3CCOCC3)nn2)CC1 | 0 | -8 | -15 | 33* | -3
Cc1cccc(/C(N)=N/OC(=O)c2ccc(F)cc2)c1 | 0 | -19 | -6 | 2 | 13
SMILES | D2 ag-1 | D2 PAM-1 | D2 PAM-2 | D2 antagonist | D2 ag-2
CC(=O)Nc1ccc(S(=O)(=O)NCCC(=O)N2CCN(C(c3ccccc3)c3ccccc3)CC2)cc1 | 0 | -22 | 1 | 7 | 13
CCCCc1nn2c(=O)cc(COC(=O)c3ccc(NC(=O)CCc4ccccc4)cc3)nc2s1 | 2 | . | 0 | . | .
O=C(O)CNC(=O)c1ccccc1NC(=O)c1ccco1 | 0 | -14 | 5 | -3 | 1
CCCCn1c(-c2ccc(OC(F)F)cc2)nc2c1c(=O)[nH]c(=O)n2CC(C)C | -2 | 0 | 33* | -2 | 3
CCn1cc2nc(SCc3ccc(F)cc3)n(Cc3ccc(Cl)cc3)c(=O)c2n1 | 0 | . | 5 | . | .
Cn1c(=O)c2c(ncn2CC2OCCO2)n(C)c1=O | 1 | -6 | 2 | 32* | -3
N#Cc1ccc(Sc2ccccn2)c([N+](=O)[O-])c1 | 0 | 3 | 11 | 38* | 4
CCOC(=O)C1=C[C@@H](C(C)(C)C)N(S(=O)(=O)c2ccc(C)cc2)[C@H]1c1ccc(OC)cc1 | . | -8 | . | . | -5
COc1ccccc1CN=c1c([N+](=O)[O-])nn(-c2ccc3c(c2)OCCO3)n1O | -1 | 129* | 5 | 8 | ?
CCc1noc(C)c1C(=O)Nc1sc(C(=O)N(C)C)c(C)c1C#N | . | -22 | . | . | -6
COc1ccc(/C=N/NC(=O)C(=O)NCc2cccnc2)cc1OC | 0 | 5 | 3 | 33* | -1
Cc1ccc(C(=O)N/N=C\c2ccc(-c3ccc(Cl)cc3)o2)cn1 | 1 | -14 | 30* | 18 | 3
Cc1ccccc1C(=O)NC1CC2CCCC(C1)N2Cc1ccc(Cl)cc1 (stereo unspecified) | 1 | -27 | -23 | 76* | -7
COc1cc2c(cc1OC)C(=Cc1ccc(N(C)C)cc1)C=C2 | . | -10 | . | . | -5
C1CCC(NC2=NCCO2)CC1 | . | -9 | . | . | -1
S=C(NCc1ccccc1)NC1CCCCC1 | 0 | -7 | -11 | 3 | 0
CC(O)CNCCOc1ccccc1OCc1ccccc1 (stereo unspecified) | -3 | -9 | -34 | 45* | -9
COc1cccc(NC(=O)CN2C(=O)CC(c3ccco3)Sc3ccccc32)c1 (stereo unspecified) | 0 | . | 13 | . | .
Cc1ccc(NC(=O)C2CCN(S(=O)(=O)c3ccc4c(c3)NC(=O)CO4)CC2)cc1 | 7 | -10 | -19 | 32* | -3
COC(=O)c1ccc(OCCN2CCCCCC2)cc1 | -1 | -22 | -31 | 55* | 4
C=CCn1c(SCn2nnc3ccccc3c2=O)nnc1-c1ccc(Br)cc1 | -2 | -6 | 36* | -10 | -1
COc1cccc(CNc2nc3cc(-c4cccc(C(F)(F)F)c4)sc3c(=O)n2C)c1 | . | -11 | . | . | -2
CCOC(=O)C1=C(CN2CCN(C(=O)c3ccco3)CC2)NC(=O)NC1c1ccc(C)cc1 (stereo unspecified) | 2 | -12 | 1 | 37* | 2
Cc1cccc(N2CCN(C(=O)c3cc(COc4ccc(F)c(F)c4)on3)CC2)n1 | 0 | -4 | 8 | 5 | 4
O=C1N(Cc2ccccc2)c2ccccc2OC1(F)F | . | -6 | . | . | 8
COc1ccc(C(=O)NC2CCN(S(=O)(=O)c3ccccc3F)CC2)cc1 | 0 | -5 | 9 | 33* | -5
